Among the data in PubChem BioAssay are composite z-score and z-score values, retold here.

Test [1] deals with Plasmodium falciparum Sir2 (PF13_0152, Sir2A). In words: Plasmodium falciparum Sir2A binding compounds – biochemical, small-molecule microarray, 635 nm fluorescence, primary screen (AID 1098).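 Also: score merges spot fluorescence intensity with its signal-to-noise ratio.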 Conditions: fluorescence 635 nm, higher = more signal.
Test [2] is described as follows: probe aDKK1 binding to arrayed compounds – biochemical, biotinylated probe, 635/667 nm fluorescence, primary screen (AID 1099).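 Also: score merges 667nm spot fluorescence with signal to noise across triplicate slides.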 Conditions: small-molecule microarray, higher = more signal.
The nature of test [3]: probe aCHRDL2 binding to arrayed compounds – biochemical, biotinylated probe, 635/667 nm fluorescence, primary screen (AID 1100). Conditions: small-molecule microarray, higher = more signal.
Test [4] in a line: change in splice reporter luminescence, either direction, cell-based, HEK293, spliceosome inhibition project, primary screen (AID 1101).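 Also: HEK293 cells carrying a splicing-competent luciferase reporter gene; test concentration not given here.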 Conditions: HEK293 splicing luciferase reporter, 24 h, higher = more signal, called active from +8 up or from −8 down.
In test [5] the target is Fibroblast growth factor 10 (Homo sapiens) (UniProt O15520). In words: compounds binding fibroblast growth factor 10 – biochemical, small-molecule microarray, 635 nm fluorescence, primary screen (AID 1102). Conditions: FGF10 binding, fluorescence 635 nm, higher = more signal.
Fibroblast growth factor 10 (Homo sapiens), sequence (O15520 whole entry, looked up): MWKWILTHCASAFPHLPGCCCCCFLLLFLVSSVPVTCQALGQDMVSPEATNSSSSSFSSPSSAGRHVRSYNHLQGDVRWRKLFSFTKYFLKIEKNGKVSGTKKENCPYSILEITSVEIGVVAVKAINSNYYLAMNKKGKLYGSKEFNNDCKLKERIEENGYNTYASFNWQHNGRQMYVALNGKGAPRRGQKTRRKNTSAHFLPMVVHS
The test system of test [6] is glycogen synthase kinase-3 (GSK3A per assay name; protocol says GSK3B). In words: compounds binding glycogen synthase kinase-3 – biochemical, small-molecule microarray, 635 nm fluorescence, GSK3A, primary screen (AID 1103). Also: the record names both GSK3A and GSK3B. Conditions: fluorescence 635 nm, higher = more signal.
Test [7] addresses Epidermal growth factor receptor (Homo sapiens) (UniProt P00533). The test can be described thus: compounds binding epidermal growth factor receptor – biochemical, small-molecule microarray, 635 nm fluorescence, primary screen (AID 1104).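 Also: score merges 667 nm emission intensity with spot signal to noise over triplicate slides.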 Conditions: EGFR binding, higher = more signal.
The target in test [8] is Follistatin-related protein 3 (Homo sapiens) (UniProt O95633). In words: compounds binding follistatin-related protein 3 – biochemical, small-molecule microarray, 635 nm fluorescence, primary screen (AID 1105).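 Also: score merges emission near 667 nm and signal to noise per printed spot across three slides.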 Conditions: FSTL3 binding, higher = more signal.
Follistatin-related protein 3 (Homo sapiens), sequence (O95633 whole entry, looked up): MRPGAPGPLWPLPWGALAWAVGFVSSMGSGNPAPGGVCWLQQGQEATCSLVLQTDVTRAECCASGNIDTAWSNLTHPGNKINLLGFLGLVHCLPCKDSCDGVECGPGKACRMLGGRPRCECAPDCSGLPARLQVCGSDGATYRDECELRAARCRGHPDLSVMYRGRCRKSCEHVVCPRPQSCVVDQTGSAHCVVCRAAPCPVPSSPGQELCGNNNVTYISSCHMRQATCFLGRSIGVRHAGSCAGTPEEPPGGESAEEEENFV
The target of test [9] is Dickkopf-related protein 1 (Homo sapiens) (UniProt O94907). In words: small molecules binding DKK1 protein – biochemical, small-molecule microarray, 635 nm fluorescence scan, primary screen (AID 1106).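 Also: score merges emission near 667 nm with signal to noise over three replicate slides.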 Conditions: higher = more signal.
Dickkopf-related protein 1 (Homo sapiens), sequence (O94907 whole entry, looked up): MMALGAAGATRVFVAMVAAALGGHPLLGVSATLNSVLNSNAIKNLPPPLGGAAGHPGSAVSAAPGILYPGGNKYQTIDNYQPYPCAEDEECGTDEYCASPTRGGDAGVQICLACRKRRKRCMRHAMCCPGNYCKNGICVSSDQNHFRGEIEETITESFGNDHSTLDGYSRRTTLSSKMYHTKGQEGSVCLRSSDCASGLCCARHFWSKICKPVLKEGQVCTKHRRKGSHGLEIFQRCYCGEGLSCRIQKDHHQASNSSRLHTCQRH
Test [10] deals with Inhibin beta A chain (activin A). In words: small molecules binding activin A – biochemical, small-molecule microarray, 635 nm fluorescence scan, primary screen (AID 1107).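 Also: mouse activin A protein probed at 4.33 µg/mL on printed slides; score merges bound-protein fluorescence near 667 nm with spot signal-to-noise.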 Conditions: INHBA, higher = more signal.
Test [11] deals with Human papillomavirus type 1a protein E7 (residues 44-93). The test can be described thus: small molecules binding HPV E7 44-93 – biochemical, small-molecule microarray, residues 44-93, 635 nm fluorescence, primary screen (AID 1108).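 Also: E7 fragment applied at 1 µg/mL in TBST for 1 h at 4 C; score combines spot fluorescence with its signal to noise ratio.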 Conditions: fluorescence 635 nm, higher = more signal.
Test [12] can be described thus: hepatitis C replication reporter changes, two-sided – Huh7 cells, luciferase reporter, HCV replication inhibitor project, primary screen (AID 1109).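 Also: huh7 hepatoma cells harbouring a luciferase neomycin HCV replicon reporter; luciferase luminescence as measure of HCV replicon replication; test concentration not given here.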 Conditions: Huh7 HCV replicon luciferase reporter, 48 h; higher = more signal. A general note: In a reporter assay the amount or activity of a reporter protein is the signal.
The target of test [13] is Left-right determination factor 2 (Homo sapiens) (UniProt O00292). The test can be described thus: small molecules binding LEFTY2 protein – biochemical, small-molecule microarray, 635 nm fluorescence scan, primary screen (AID 1110). Conditions: higher = more signal.
Left-right determination factor 2 (Homo sapiens), sequence (O00292 whole entry, looked up): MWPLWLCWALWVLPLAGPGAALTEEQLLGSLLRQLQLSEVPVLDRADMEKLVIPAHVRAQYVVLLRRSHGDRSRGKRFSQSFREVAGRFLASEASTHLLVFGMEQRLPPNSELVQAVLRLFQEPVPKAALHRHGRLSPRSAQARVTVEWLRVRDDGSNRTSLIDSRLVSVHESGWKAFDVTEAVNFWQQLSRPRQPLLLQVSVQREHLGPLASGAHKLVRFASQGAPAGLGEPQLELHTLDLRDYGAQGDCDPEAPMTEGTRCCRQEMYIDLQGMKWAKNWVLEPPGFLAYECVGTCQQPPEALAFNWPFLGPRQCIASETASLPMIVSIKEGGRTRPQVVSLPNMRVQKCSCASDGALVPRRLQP
Test [14] concerns the target Calmodulin-1 (Homo sapiens) (UniProt P0DP23). In words: small molecules binding calmodulin-1 with EGTA – biochemical, small-molecule microarray, Cy5-labelled CALM1, profiling panel (AID 1111).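 Also: labelled calmodulin applied in Tris saline Tween buffer holding calcium plus EGTA and DTT.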 Conditions: Cy5-CALM1 binding fluorescence, higher = more signal.
Test [15] has the same target. The test can be described thus: small molecules binding Ca-loaded calmodulin-1 – biochemical, small-molecule microarray, Cy5-labelled CALM1, plus calcium, artefact control for SMM control-protein annotation, profiling panel (AID 1112).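 Also: score merges spot fluorescence with signal to noise from triplicate slides.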 Conditions: Cy5-CALM1 binding fluorescence, higher = more signal.
Test [16] in a line: probe aWnt5a binding to arrayed compounds – biochemical, biotinylated probe, 635/667 nm fluorescence, primary screen (AID 1113).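 Also: score merges 667 nm fluorescence intensity with signal-to-noise per printed feature.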 Conditions: small-molecule microarray, higher = more signal.
A short description of test [17]: probe aShh binding to arrayed compounds – biochemical, biotinylated probe, 635/667 nm fluorescence, primary screen (AID 1114).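 Also: probe is biotin-labelled aShh protein from a stem cell growth factor screen; measures binding of labelled protein to compounds printed on the slide; score merges feature fluorescence at 667 nm with signal-to-noise.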 Conditions: small-molecule microarray, higher = more signal.
A short description of test [18]: probe aNog binding to arrayed compounds – biochemical, biotinylated probe, 635/667 nm fluorescence, primary screen (AID 1115).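 Also: probe is biotinylated aNog protein used at 0.15 µg/mL for 1 h at 4 C; z-score combines 667 nm fluorescence of each spot with its signal to noise.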 Conditions: small-molecule microarray, higher = more signal.
For test [19], the target named is Torsin-1A-interacting protein 1 (Homo sapiens) (UniProt Q5JTV8). In words: compound microarray binding of lysate hLAP1 – cell lysate, small-molecule microarray, COS7 lysate, 635/667 nm fluorescence, primary screen (AID 1116). Conditions: 635 nm fluorescence, higher = more signal.
Torsin-1A-interacting protein 1 (Homo sapiens), sequence (Q5JTV8 whole entry, looked up): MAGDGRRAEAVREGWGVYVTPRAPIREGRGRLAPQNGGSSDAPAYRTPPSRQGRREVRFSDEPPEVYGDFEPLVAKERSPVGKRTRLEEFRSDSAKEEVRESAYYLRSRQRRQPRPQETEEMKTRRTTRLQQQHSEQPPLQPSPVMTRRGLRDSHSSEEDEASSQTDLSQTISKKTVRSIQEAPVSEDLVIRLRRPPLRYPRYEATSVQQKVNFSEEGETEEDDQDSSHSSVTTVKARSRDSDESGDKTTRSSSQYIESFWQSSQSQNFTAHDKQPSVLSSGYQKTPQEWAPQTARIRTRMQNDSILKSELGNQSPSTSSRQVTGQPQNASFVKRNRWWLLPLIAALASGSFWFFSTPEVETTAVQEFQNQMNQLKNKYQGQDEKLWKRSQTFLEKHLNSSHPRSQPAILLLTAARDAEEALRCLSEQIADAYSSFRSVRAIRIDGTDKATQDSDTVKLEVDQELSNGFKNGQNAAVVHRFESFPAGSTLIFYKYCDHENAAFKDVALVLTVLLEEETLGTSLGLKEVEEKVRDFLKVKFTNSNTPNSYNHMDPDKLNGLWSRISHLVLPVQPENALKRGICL
The target in test [20] is Alpha-bungarotoxin (Bungarus multicinctus) (UniProt P60615). In words: compounds binding labelled alpha-BTX control protein – biochemical, small-molecule microarray, Alexa647 label, 635/667 nm fluorescence, artefact control for SMM control protein annotation, profiling panel (AID 1117). Conditions: alpha-BTX-A647 binding fluorescence, higher = more signal.
Alpha-bungarotoxin (Bungarus multicinctus), sequence (P60615 whole entry, looked up): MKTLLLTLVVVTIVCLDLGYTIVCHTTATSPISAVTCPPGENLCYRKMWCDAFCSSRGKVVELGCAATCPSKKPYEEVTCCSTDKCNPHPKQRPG

Each structure is given as a SMILES string. The source made the active and inactive calls.

Epidermal growth factor receptor (Homo sapiens), sequence (P00533 whole entry, looked up): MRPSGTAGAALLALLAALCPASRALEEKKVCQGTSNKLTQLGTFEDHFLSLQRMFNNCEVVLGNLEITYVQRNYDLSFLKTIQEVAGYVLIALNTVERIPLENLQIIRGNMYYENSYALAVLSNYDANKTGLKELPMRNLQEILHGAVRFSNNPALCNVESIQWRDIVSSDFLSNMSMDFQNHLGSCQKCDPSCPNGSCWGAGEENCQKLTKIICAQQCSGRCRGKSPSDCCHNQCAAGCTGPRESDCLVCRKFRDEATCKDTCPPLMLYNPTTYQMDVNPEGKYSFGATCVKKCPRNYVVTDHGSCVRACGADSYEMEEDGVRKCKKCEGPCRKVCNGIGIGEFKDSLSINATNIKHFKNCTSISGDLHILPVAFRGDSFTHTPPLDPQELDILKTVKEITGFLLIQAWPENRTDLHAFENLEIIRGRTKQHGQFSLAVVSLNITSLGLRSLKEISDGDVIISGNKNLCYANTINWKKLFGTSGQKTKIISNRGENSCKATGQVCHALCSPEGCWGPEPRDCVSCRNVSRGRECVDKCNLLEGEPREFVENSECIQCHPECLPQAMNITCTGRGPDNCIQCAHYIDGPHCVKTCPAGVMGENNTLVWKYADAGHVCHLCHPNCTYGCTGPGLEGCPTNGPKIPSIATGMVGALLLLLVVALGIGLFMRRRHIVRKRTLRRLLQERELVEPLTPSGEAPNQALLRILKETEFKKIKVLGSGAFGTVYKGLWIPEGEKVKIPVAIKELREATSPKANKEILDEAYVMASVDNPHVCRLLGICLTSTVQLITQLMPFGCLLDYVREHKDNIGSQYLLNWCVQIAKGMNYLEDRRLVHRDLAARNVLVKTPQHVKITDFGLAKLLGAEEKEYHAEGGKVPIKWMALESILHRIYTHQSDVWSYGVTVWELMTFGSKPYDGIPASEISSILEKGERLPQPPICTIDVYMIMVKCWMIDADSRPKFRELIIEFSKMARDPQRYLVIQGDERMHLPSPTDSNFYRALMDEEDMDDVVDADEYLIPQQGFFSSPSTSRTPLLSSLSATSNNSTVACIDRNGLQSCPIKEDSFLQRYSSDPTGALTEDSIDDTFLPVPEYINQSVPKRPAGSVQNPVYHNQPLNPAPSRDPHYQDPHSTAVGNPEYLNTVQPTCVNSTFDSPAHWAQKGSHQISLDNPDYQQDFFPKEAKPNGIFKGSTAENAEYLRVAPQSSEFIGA

Consider `COc1ccc(CCNC(=O)[C@@]2(Sc3ccc(C)cc3)CC(=O)N(C3Cc4ccccc4C3)[C@@H]2c2ccc(CO)cc2I)cc1`, for which the composite z-score in [1] was 1.09; in [2] it was 0.736; in [3] it was 0.575; in [5], -0.461; in test [6], -0.64; in [7], -0.895. The composite z-score is -0.856 in test [8]; -1.41 in test [9]; 0.48 in [10]; 0.615 in test [11]; -0.911 in test [13]; 0.113 in test [14]. Further, the composite z-score in test [15] was 0.795; in test [16], -0.0398; in test [17], -0.0234; in test [18], 0.136; in test [19], 0.548; in [20] it was 1.59. Also, the z-score in test [4] was -1.27 (inactive); in test [12] it was -2.48.

In the case of `Oc1ccc2cc[n+](Cc3sc4ccccc4c3Cl)cc2c1`, the composite z-score is 0.23 in test [1]; 0.0518 in test [2]; 0.799 in [3]; 0.469 in [5]; -0.402 in test [6]; -0.0568 in test [7]. The composite z-score in [8] was 0.618; in [9] it was 0.481; in [10] it was 1.28; in [11], -0.317; in [13], 0.0344; in [14], -0.481. Further, the composite z-score in test [15] is -0.683; in test [16], -0.124; in [17], 0.318; in test [18], -0.29; in [19] it was 1.22; in test [20], 1.02. Besides, the z-score in test [4] is -1.74 (inactive); in test [12], 0.514.

On to `COc1ccc(C(=O)Nc2ccc(CN3C(=O)[C@]4(O[C@H](CCO)[C@@H]([Si](C)(C)c5ccc(OC)cc5)[C@@H]4C)c4ccccc43)cc2)cc1`, for which the composite z-score was 1.21 in [1]; -0.122 in test [2]; 0.326 in test [3]; 0.708 in [5]; 0.762 in test [6]; 0.231 in [7]. Besides, the composite z-score came out at 1.02 in test [8]; 0.241 in test [9]; 1.3 in [10]; 1 in [11]; 0.202 in [13]; 0.564 in test [14]. Further, the composite z-score in test [15] is -0.314; in test [16], 0.026; in test [17] it was 0.014; in test [18] it was -0.226; in test [19], 0.432; in [20] it was 0.509. For the same compound, the z-score is -3.38 (inactive) in test [4] and -5.09 in test [12].

As to `CCCC[C@@H]1C[C@H]1[C@@H](NC(=O)c1cccs1)c1ccc(-c2ccccc2)cc1`, the composite z-score is -0.0357 in [1]; -0.0102 in test [2]; 0.69 in test [3]; 0.655 in test [5]; -0.595 in [6]; -0.0136 in test [7]. In addition, the composite z-score in test [8] is 0.369; in test [9], -0.116; in test [10], 1.3; in test [11], 0.495; in test [13], -0.0554; in test [14], 0.362. Further, the composite z-score in [15] is 0.295; in test [16], -0.0704; in test [17], -0.138; in test [18], 0.103; in test [19] it was 0.254; in [20] it was -0.474. The results for the z-score in test [4] and in test [12] were -1.23 (inactive) and -2.05, respectively.

For `CC1(C)[C@@H]2CC(C(O)C3C=CC4C(=O)N(Cc5ccccc5)C(=O)C4N3n3cnnc3)=C[C@H]1C2` (stereo not given in full), the composite z-score in [1] stood at 0.779; in [2], 0.454; in [3], 0.355; in [5], 0.801; in [6], 1.28; in [7] it was 0.0902. Also, the composite z-score in test [8] is 0.74; in test [9], 0.0252; in test [10], 1.2; in test [11], 1.4; in [13] it was 0.223; in test [14], 0.549. The composite z-score in [15] was -0.0552; in test [16], 0.0374; in test [17] it was -0.271; in test [18] it was -0.0304; in test [19], 0.187; in [20] it was 0.6. The z-score in test [4] was -0.0958 (inactive); in test [12] it was -0.254.
